The supplement of paper PMC7411054

Assays:
Assay in all cases: phenotypically active (imaging signature differs from DMSO and reproducible) at any of 0.3-9 uM (binary (1 = active, 0 = inactive)); higher = active
Details in all cases: treatment time: 24 h
[1] = test system: A549-ACTB-RAB5A
Procedure, shortened: (§1)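 Four wells per concentration (0.3, 1, 3 or 9 µM) were treated for 24 h in each of fifteen gene-edited reporter lines from A549, HepG2 and WPMY1 cells, then imaged live. After normalising live-cell features to solvent control wells, deviation was defined as ≥3 of 4 wells lying past the 95th percentile of control Euclidean distances. Reproducibility was defined as a median replicate Pearson correlation above the 95th percentile of non-replicates. Both had to hold for phenotypic activity.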

[2] = test system: A549-CANX-COX4
Procedure, shortened: as §1

[3] = test system: A549-GM130-SQSTM1
Procedure, shortened: as §1

[4] = test system: A549-TP53BP1-CLTA
Procedure, shortened: as §1

[5] = test system: A549-TUBA1B-RELA
Procedure, shortened: as §1

[6] = test system: HepG2-ACTB-RAB5A
Procedure, shortened: as §1

[7] = test system: HepG2-CANX-COX4
Procedure, shortened: as §1

[8] = test system: HepG2-GM130-SQSTM1
Procedure, shortened: as §1

[9] = test system: HepG2-TP53BP1-CLTA
Procedure, shortened: as §1

[10] = test system: HepG2-TUBA1B-RELA
Procedure, shortened: as §1

[11] = test system: WPMY1-ACTB-RAB5A
Procedure, shortened: as §1

[12] = test system: WPMY1-CANX-COX4
Procedure, shortened: as §1

[13] = test system: WPMY1-GM130-SQSTM1
Procedure, shortened: as §1

[14] = test system: WPMY1-TP53BP1-CLTA
Procedure, shortened: as §1

[15] = test system: WPMY1-TUBA1B-RELA
Procedure, shortened: as §1

Measured: phenotypically active

O=C(/C=C/c1ccc(O)c(O)c1)O[C@@H]1C[C@](O)(C(=O)O)C[C@@H](O)[C@H]1O [Chlorogenic acid]
inactive: [1] 0 | [2] 0 | [3] 0 | [4] 0 | [5] 0 | [6] 0 | [7] 0 | [8] 0 | [9] 0 | [10] 0 | [11] 0 | [12] 0 | [13] 0 | [14] 0 | [15] 0

NS(=O)(=O)Cc1noc2ccccc12 [zonisamide]
inactive: [1] 0 | [2] 0 | [3] 0 | [4] 0 | [5] 0 | [6] 0 | [7] 0 | [8] 0 | [9] 0 | [10] 0 | [11] 0 | [12] 0 | [13] 0 | [14] 0 | [15] 0

COCC(=O)N[C@@H](Cc1ccc(-c2cc(Cl)cc(Cl)c2)cc1)[C@H](O)[C@@H](O)C(=O)O
inactive: [1] 0 | [2] 0 | [3] 0 | [4] 0 | [5] 0 | [6] 0 | [7] 0 | [8] 0 | [9] 0 | [10] 0 | [11] 0 | [12] 0 | [13] 0 | [14] 0 | [15] 0

O=C1N(c2ccccc2)c2ccccc2C1(Cc1ccncc1)Cc1ccncc1 [linopirdine]
inactive: [1] 0 | [2] 0 | [3] 0 | [4] 0 | [5] 0 | [6] 0 | [7] 0 | [8] 0 | [9] 0 | [10] 0 | [11] 0 | [12] 0 | [13] 0 | [14] 0 | [15] 0

CC1=CC(=O)C2=C(C)CC[C@@H]3[C@H](OC(=O)[C@H]3C)[C@@H]12 [Leucomisine]
inactive: [1] 0 | [2] 0 | [3] 0 | [4] 0 | [5] 0 | [6] 0 | [7] 0 | [8] 0 | [9] 0 | [10] 0 | [11] 0 | [12] 0 | [13] 0 | [14] 0 | [15] 0

Nc1cc(-c2ccncc2)c[nH]c1=O [amrinone]
inactive: [1] 0 | [2] 0 | [3] 0 | [4] 0 | [5] 0 | [6] 0 | [7] 0 | [8] 0 | [9] 0 | [10] 0 | [11] 0 | [12] 0 | [13] 0 | [14] 0 | [15] 0

Cc1ccccc1C(OCCN(C)C)c1ccccc1 (stereo not given) [orphenadrine]
inactive: [1] 0 | [2] 0 | [3] 0 | [4] 0 | [5] 0 | [6] 0 | [7] 0 | [8] 0 | [9] 0 | [10] 0 | [11] 0 | [12] 0 | [13] 0 | [14] 0 | [15] 0

COCCc1ccc(OCC(O)CNC(C)C)cc1 (stereo not given) [metoprolol]
inactive: [1] 0 | [2] 0 | [3] 0 | [4] 0 | [5] 0 | [6] 0 | [7] 0 | [8] 0 | [9] 0 | [10] 0 | [11] 0 | [12] 0 | [13] 0 | [14] 0 | [15] 0
